Reference: the supplement of paper PMC10849652
Of roughly 8,800 targets only a part is listed; those with a hit were picked by preference. About 0.5% of all pairs of compound and target were hits.

Assays:
Test in all cases: log2 fold change, soluble protein after heating vs DMSO (PISA); higher = thermal stabilisation; K562 lysate, 10 uM; active = over 0.2 and 3.5 SD of the protein, either way, in both replicates (recomputed)
erlotinib = compound: C#Cc1cccc(Nc2ncnc3cc(OCCOC)c(OCCOC)cc23)c1 [erlotinib]
Procedure, shortened: (§1)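 The values are log-two fold changes in thermal stability compared with solvent controls and come from duplicates. They were obtained by TMTpro 16plex LC-MS/MS, with channel sums equalised, on the supernatant after 21,000xg for 90 min. That supernatant came from crude K562 extract at 1 mg/mL protein treated with 10 μM compound for 30 min, heated for 3 min across 48°C-58°C, pooled and brought to 0.5% NP-40 at 4°C.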

[1] = compound: C/C(=N\NC(=O)C1=CC(=CC=C1)S(=O)(=O)N2CCOCC2)/C3=C(C=CC(=C3)Cl)O
Procedure, shortened: as §1

[2] = compound: C1=CC(=CC=C1C2=NC3=C(N2)C=C(C=C3)C(=O)N)OC4=CC=C(C=C4)Cl
Procedure, shortened: as §1

[3] = compound: C1=CC2=C(C=CC(=C2)/C=C\3/C(=O)NC(=NCC4=CC=CS4)S3)N=C1
Procedure, shortened: as §1

[4] = compound: C1=CC2=NC=CN=C2C=C1/C=C/3\C(=O)NC(=O)S3
Procedure, shortened: as §1

[5] = compound: C1=CC=C(C=C1)C2=NC(=C(N2)C3=CC=NC=C3)C4=CC(=C(C=C4)Cl)O
Procedure, shortened: as §1

[6] = compound: C1=CC=C2C(=C1)C3=NNC4=CC=CC(=C43)C2=O
Procedure, shortened: as §1

[7] = compound: C1CCN(C1)C(=O)NC2=CC=CC(=C2)NC3=NC=C(C(=N3)NCCC4=CN=CN4)Br
Procedure, shortened: as §1

[8] = compound: C1CN(CCC1(CC2=CC=C(C=C2)Cl)N)C3=NC=NC4=C3C=CN4
Procedure, shortened: as §1

IRAK-1-4 Inhibitor I = compound: C1COCCN1CCN2C3=CC=CC=C3N=C2NC(=O)C4=CC(=CC=C4)[N+](=O)[O-] [IRAK-1-4 Inhibitor I]
Procedure, shortened: as §1

ibrutinib = compound: C=CC(=O)N1CCC[C@@H](n2nc(-c3ccc(Oc4ccccc4)cc3)c3c(N)ncnc32)C1 [ibrutinib]
Procedure, shortened: as §1

[9] = compound: CC(=O)c1cnc2ccc(-c3cc(Cl)c(O)c(Cl)c3)nc2c1N[C@H]1CC[C@H](CN(C)C)CC1
Procedure, shortened: as §1

ralimetinib = compound: CC(C)(C)Cn1c(N)nc2ccc(-c3[nH]c(C(C)(C)C)nc3-c3ccc(F)cc3)nc21 [ralimetinib]
Procedure, shortened: as §1

[10] = compound: CC(C)(O)CC(=O)NCCn1ccc2ncnc(Nc3ccc(Oc4cccc(C(F)(F)F)c4)c(Cl)c3)c21
Procedure, shortened: as §1

[11] = compound: CC(C)C1=C2N=C(C=C(N2N=C1)NCC3=CC=CC=C3)NCCCCCCN
Procedure, shortened: as §1

[12] = compound: CC1=C(C(CC(=O)N1)C2=CC=C(C=C2)C(F)(F)F)C(=O)NC3=C(C=C4C(=C3)C=NN4)F
Procedure, shortened: as §1

[13] = compound: CC1=C(C2=C(C=C1)C(=O)C3=CC=CC=C3N2CCCN)C
Procedure, shortened: as §1

[14] = compound: CC1=C(C=C(C=C1)NC(=O)C2=CC(=CC=C2)C(C)(C)C#N)NC3=CC4=C(C=C3)N=CN(C4=O)C
Procedure, shortened: as §1

[15] = compound: CC1=C(C=C(C=C1)NC(=O)C2=CC(=CC=C2)N(C)C)NC(=O)C3=CC=C(C=C3)O
Procedure, shortened: as §1

[16] = compound: CC1=CC=C(C=C1)SC2=C3C=C(SC3=CN=C2)C(=O)N
Procedure, shortened: as §1

Measured: log2 fold change

FARSA (UniProt Q9Y285)
inactive: erlotinib 0.045 | [1] -0.001 | [2] -0.054 | [3] 0.009 | [4] 0 | [5] 0.119 | [6] -0.005 | [7] 0.009 | [8] -0.023 | IRAK-1-4 Inhibitor I -0.018 | ibrutinib -0.006 | [9] -0.02 | ralimetinib 0.048 | [10] 0.025 | [11] 0.06 | [12] -0.014 | [13] -0.063 | [14] 0.055 | [15] 0 | [16] 0.006

DTWD1 (UniProt Q8N5C7)
inactive: erlotinib 0.01 | [1] 0.082 | [2] -0.039 | [3] -0.004 | [4] -0.048 | [5] -0.025 | [6] 0.039 | [7] 0.01 | [8] 0.047 | IRAK-1-4 Inhibitor I -0.01 | ibrutinib 0.013 | [9] 0.032 | ralimetinib 0.005 | [10] 0.005 | [11] 0.034 | [12] 0.058 | [13] -0.019 | [14] 0 | [15] -0.02 | [16] -0.027

FNTB (UniProt P49356)
inactive: erlotinib -0.03 | [1] -0.038 | [2] 0.011 | [3] 0.013 | [4] -0.034 | [5] -0.005 | [6] -0.02 | [7] 0.028 | [8] -0.022 | IRAK-1-4 Inhibitor I -0.006 | ibrutinib -0.018 | [9] 0.005 | ralimetinib 0.03 | [10] -0.013 | [11] -0.022 | [12] -0.036 | [13] -0.026 | [14] -0.011 | [15] 0.038 | [16] -0.013

GCLM (UniProt P48507)
inactive: erlotinib -0.012 | [1] 0.021 | [2] 0.006 | [3] 0.007 | [4] 0.023 | [5] -0.001 | [6] -0.034 | [7] 0.014 | [8] 0.039 | IRAK-1-4 Inhibitor I 0.016 | ibrutinib 0.006 | [9] -0.009 | ralimetinib 0.01 | [10] -0.047 | [11] -0.028 | [12] 0.006 | [13] -0.007 | [14] 0.024 | [15] -0.026 | [16] -0.006

GFPT1 (UniProt Q06210)
inactive: erlotinib 0.031 | [1] -0.008 | [2] 0.003 | [3] 0.013 | [4] -0.008 | [5] 0.001 | [6] -0.014 | [7] -0.021 | [8] 0.008 | IRAK-1-4 Inhibitor I 0.006 | ibrutinib 0.014 | [9] -0.014 | ralimetinib 0.002 | [10] -0.024 | [11] 0.022 | [12] -0.015 | [13] 0.012 | [14] 0.009 | [15] 0.014 | [16] 0.01

FMNL1 isoform 3 (UniProt O95466)
inactive: erlotinib -0.045 | [1] 0.045 | [2] -0.006 | [3] -0.102 | [4] -0.062 | [5] -0.004 | [6] 0.018 | [7] -0.006 | [8] 0.019 | IRAK-1-4 Inhibitor I -0.009 | ibrutinib 0.043 | [9] -0.002 | ralimetinib 0.038 | [10] -0.02 | [11] 0.023 | [12] 0.099 | [13] 0.03 | [14] 0.073 | [15] 0.015 | [16] 0.001

ERI1 (UniProt Q8IV48)
UniProt Q8IV48, sequence (Q8IV48 whole entry, looked up): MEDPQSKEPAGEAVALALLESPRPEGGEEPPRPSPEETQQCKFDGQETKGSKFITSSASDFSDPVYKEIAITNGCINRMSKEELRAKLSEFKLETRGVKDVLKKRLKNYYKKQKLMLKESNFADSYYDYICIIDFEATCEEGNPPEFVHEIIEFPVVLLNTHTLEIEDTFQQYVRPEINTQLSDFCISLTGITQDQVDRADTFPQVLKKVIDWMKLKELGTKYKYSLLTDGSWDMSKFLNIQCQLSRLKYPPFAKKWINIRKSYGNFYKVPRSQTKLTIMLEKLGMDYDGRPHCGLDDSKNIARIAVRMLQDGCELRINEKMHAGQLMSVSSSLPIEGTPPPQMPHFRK
inactive: erlotinib -0.015 | [1] 0.073 | [2] -0.009 | [3] 0.019 | [4] -0.028 | [5] 0.134 | [6] -0.03 | [7] -0.009 | [8] -0.036 | IRAK-1-4 Inhibitor I -0.111 | ibrutinib -0.037 | [9] 0.022 | ralimetinib -0.035 | [10] 0.085 | [11] 0.084 | [12] -0.05 | [13] 0 | [14] -0.033 | [15] 0.411 | [16] 0.012

ENY2 (UniProt Q9NPA8)
UniProt Q9NPA8, sequence (Q9NPA8 whole entry, looked up): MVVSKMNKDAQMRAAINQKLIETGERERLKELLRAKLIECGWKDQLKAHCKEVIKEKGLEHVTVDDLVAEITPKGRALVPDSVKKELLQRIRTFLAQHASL
inactive: erlotinib 0.033 | [1] 0.03 | [2] -0.015 | [3] 0.002 | [4] -0.026 | [5] 0.043 | [6] 0.081 | [7] 0.104 | [8] -0.087 | IRAK-1-4 Inhibitor I -0.019 | ibrutinib 0.161 | [9] 0.038 | ralimetinib -0.021 | [10] 0.057 | [11] 0 | [12] -0.069 | [13] 0.066 | [14] 0.075 | [15] -0.052 | [16] 0.035

FOXJ3 (UniProt Q9UPW0)
inactive: erlotinib 0.018 | [1] 0.085 | [2] -0.015 | [3] -0.001 | [4] 0.014 | [5] 0.032 | [6] -0.01 | [7] -0.035 | [8] -0.013 | IRAK-1-4 Inhibitor I -0.025 | ibrutinib -0.003 | [9] 0.002 | ralimetinib -0.021 | [10] -0.08 | [11] 0.047 | [12] -0.026 | [13] -0.022 | [14] 0.071 | [15] 0.025 | [16] 0.006

FANCI (UniProt Q9NVI1)
inactive: erlotinib 0.012 | [1] -0.031 | [2] -0.056 | [3] 0.013 | [4] 0.021 | [5] -0.001 | [6] -0.051 | [7] -0.008 | [8] -0.009 | IRAK-1-4 Inhibitor I 0.013 | ibrutinib -0.024 | [9] 0.022 | ralimetinib 0.02 | [10] -0.024 | [11] -0.038 | [12] -0.021 | [13] 0.026 | [14] 0.002 | [15] 0.033 | [16] 0.014

FNBP1L (UniProt Q5T0N5)
UniProt Q5T0N5, sequence (Q5T0N5 whole entry, looked up): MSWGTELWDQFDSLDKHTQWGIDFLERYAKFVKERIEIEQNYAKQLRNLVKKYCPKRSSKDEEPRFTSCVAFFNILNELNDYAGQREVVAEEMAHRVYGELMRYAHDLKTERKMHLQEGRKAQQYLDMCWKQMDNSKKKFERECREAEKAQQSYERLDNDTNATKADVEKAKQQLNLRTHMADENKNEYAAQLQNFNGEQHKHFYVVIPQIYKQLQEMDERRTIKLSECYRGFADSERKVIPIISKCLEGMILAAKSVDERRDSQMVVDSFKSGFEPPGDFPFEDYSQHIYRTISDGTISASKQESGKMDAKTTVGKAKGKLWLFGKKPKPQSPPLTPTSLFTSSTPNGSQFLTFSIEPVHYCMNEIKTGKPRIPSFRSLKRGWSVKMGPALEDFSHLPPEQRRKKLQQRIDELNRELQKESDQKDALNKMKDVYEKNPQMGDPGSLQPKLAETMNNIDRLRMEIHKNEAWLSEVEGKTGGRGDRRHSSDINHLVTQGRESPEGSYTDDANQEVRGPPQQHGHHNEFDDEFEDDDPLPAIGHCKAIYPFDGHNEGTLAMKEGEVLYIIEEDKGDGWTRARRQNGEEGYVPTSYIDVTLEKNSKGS
inactive: erlotinib 0.015 | [1] -0.018 | [2] 0.013 | [3] 0.031 | [4] 0.044 | [5] 0.066 | [6] 0 | [7] -0.012 | [8] -0.061 | IRAK-1-4 Inhibitor I -0.016 | ibrutinib 0.034 | [9] -0.006 | ralimetinib 0.055 | [10] -0.082 | [11] -0.003 | [12] 0 | [13] 0.066 | [14] -0.007 | [15] 0.035 | [16] 0.034

GART (UniProt P22102)
inactive: erlotinib -0.007 | [1] 0.022 | [2] -0.025 | [3] -0.013 | [4] 0.016 | [5] 0.015 | [6] -0.011 | [7] -0.001 | [8] -0.003 | IRAK-1-4 Inhibitor I 0.005 | ibrutinib 0.007 | [9] 0.009 | ralimetinib 0.01 | [10] 0.036 | [11] 0.013 | [12] -0.014 | [13] 0.009 | [14] -0.027 | [15] -0.006 | [16] 0.021

EXOC1 (UniProt Q9NV70)
UniProt Q9NV70, sequence (Q9NV70 whole entry, looked up): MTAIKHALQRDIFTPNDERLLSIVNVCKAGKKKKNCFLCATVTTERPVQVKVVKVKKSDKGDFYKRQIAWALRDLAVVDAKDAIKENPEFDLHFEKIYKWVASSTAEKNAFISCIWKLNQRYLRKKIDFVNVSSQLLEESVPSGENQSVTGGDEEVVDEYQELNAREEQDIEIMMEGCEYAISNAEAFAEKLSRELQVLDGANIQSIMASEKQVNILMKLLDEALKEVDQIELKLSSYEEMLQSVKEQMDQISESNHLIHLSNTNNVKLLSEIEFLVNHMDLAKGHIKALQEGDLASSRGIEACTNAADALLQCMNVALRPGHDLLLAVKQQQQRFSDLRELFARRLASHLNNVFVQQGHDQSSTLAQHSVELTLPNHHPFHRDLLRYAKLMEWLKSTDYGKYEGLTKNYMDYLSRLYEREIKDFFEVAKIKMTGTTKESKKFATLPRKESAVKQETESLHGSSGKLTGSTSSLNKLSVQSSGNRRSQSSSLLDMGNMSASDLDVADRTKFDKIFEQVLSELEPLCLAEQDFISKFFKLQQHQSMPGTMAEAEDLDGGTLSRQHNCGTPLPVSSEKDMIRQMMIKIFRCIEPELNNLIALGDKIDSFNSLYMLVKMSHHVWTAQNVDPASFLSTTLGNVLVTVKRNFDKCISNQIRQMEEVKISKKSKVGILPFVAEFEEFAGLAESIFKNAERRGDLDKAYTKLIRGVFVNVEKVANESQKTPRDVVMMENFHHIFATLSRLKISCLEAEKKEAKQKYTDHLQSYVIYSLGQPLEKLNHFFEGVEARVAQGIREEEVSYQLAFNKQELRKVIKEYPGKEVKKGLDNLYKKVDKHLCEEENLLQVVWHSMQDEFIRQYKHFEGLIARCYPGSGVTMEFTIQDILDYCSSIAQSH
inactive: erlotinib 0.05 | [1] -0.005 | [2] -0.047 | [3] -0.009 | [4] 0.074 | [5] -0.035 | [6] -0.043 | [7] 0.014 | [8] -0.016 | IRAK-1-4 Inhibitor I -0.011 | ibrutinib -0.043 | [9] 0.012 | ralimetinib 0.04 | [10] -0.004 | [11] -0.023 | [12] -0.022 | [13] 0.016 | [14] -0.026 | [15] 0.032 | [16] -0.011

ELAVL1 isoform 2 (UniProt Q15717)
UniProt Q15717, sequence (Q15717 whole entry, looked up): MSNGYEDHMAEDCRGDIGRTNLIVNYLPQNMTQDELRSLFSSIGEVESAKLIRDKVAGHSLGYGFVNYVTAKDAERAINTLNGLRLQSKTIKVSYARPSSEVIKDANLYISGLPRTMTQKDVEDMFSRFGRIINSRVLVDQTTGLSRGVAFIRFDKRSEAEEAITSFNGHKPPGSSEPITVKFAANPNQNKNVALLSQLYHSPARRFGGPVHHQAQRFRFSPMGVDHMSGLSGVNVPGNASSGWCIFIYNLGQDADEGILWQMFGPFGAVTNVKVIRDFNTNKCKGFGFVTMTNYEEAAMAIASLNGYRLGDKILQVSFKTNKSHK
inactive: erlotinib 0.047 | [1] 0.008 | [2] 0.019 | [3] 0.025 | [4] -0.017 | [5] 0.001 | [6] -0.069 | [7] -0.027 | [8] 0.036 | IRAK-1-4 Inhibitor I -0.051 | ibrutinib 0.042 | [9] -0.034 | ralimetinib -0.016 | [10] 0.039 | [11] -0.009 | [12] -0.02 | [13] -0.026 | [14] -0.042 | [15] 0.028 | [16] 0.007

FKBP8 isoform 2 (UniProt Q14318)
inactive: erlotinib -0.011 | [1] 0.041 | [2] 0.012 | [3] 0.002 | [4] -0.005 | [5] 0.01 | [6] 0 | [7] -0.054 | [8] 0.001 | IRAK-1-4 Inhibitor I 0.008 | ibrutinib 0.022 | [9] -0.016 | ralimetinib 0.018 | [10] -0.017 | [11] 0.027 | [12] -0.041 | [13] 0.024 | [14] 0.034 | [15] 0.007 | [16] -0.053

GCN1 (UniProt Q92616)
UniProt Q92616, sequence (Q92616 whole entry, looked up): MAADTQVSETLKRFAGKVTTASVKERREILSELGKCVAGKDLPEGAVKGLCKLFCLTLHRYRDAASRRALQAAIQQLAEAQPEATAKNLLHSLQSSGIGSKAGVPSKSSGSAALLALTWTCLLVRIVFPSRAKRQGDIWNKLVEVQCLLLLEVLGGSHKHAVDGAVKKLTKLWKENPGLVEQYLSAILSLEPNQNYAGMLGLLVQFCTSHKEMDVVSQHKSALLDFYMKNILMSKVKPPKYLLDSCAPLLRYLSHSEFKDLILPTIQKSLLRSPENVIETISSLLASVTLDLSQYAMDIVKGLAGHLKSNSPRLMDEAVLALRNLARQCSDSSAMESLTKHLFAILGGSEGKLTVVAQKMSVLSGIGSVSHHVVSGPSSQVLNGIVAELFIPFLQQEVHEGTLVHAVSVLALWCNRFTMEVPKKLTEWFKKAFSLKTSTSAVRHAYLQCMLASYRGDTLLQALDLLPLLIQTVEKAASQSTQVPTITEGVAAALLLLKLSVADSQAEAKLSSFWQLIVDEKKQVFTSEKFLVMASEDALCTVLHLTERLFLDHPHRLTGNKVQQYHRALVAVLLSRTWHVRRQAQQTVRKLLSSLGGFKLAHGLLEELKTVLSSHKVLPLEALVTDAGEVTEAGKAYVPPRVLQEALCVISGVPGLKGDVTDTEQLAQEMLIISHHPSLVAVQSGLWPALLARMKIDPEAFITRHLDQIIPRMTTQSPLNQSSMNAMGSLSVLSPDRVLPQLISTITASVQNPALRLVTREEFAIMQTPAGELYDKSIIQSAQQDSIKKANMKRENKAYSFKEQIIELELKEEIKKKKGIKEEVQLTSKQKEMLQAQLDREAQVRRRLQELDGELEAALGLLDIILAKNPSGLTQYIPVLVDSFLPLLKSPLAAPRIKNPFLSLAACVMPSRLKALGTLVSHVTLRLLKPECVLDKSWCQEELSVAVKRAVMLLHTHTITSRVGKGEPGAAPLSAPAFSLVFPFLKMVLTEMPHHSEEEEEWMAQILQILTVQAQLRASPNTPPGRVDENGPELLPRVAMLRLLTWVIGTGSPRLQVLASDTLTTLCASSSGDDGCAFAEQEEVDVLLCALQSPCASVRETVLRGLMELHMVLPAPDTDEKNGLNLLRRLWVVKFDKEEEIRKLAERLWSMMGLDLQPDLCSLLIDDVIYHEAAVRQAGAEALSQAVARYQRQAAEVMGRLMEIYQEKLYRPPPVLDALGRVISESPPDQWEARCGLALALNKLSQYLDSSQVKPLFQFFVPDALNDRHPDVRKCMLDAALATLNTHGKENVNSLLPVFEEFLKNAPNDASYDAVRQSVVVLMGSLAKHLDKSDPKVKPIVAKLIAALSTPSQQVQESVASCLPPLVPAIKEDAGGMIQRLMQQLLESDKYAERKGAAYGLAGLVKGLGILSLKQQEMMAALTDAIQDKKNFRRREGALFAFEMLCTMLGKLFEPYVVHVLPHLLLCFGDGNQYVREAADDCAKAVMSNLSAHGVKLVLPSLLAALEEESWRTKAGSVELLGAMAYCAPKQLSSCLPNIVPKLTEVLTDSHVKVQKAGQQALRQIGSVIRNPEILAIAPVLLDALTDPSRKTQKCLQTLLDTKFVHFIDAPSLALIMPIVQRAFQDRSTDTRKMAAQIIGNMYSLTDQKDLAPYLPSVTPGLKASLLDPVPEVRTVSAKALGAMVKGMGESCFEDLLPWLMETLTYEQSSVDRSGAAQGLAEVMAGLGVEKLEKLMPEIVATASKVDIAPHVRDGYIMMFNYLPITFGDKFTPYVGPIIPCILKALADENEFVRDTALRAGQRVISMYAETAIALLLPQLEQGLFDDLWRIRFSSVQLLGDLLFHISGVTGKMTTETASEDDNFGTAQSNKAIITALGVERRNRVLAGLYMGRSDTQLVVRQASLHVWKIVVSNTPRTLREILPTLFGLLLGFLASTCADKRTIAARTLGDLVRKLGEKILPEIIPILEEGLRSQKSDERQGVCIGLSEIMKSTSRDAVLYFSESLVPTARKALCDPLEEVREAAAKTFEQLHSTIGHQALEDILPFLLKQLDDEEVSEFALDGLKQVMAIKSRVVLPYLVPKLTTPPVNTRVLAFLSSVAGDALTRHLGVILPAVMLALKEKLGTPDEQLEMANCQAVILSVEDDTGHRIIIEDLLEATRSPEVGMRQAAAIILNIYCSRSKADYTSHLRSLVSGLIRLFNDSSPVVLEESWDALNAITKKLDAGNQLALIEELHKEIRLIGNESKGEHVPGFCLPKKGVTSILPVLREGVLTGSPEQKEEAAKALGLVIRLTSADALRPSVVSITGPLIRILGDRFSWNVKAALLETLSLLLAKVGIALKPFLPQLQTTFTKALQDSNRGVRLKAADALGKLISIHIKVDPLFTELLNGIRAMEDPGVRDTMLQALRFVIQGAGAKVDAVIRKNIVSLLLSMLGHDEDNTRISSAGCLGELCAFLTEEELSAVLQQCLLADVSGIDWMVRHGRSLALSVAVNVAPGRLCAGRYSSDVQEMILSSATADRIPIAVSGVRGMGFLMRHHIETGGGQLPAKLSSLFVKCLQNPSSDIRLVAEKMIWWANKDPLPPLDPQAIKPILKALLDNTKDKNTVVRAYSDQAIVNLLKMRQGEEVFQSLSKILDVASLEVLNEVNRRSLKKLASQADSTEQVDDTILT
inactive: erlotinib 0.048 | [1] 0.066 | [2] -0.086 | [3] 0.022 | [4] 0.054 | [5] 0.026 | [6] -0.016 | [7] -0.008 | [8] 0.003 | IRAK-1-4 Inhibitor I 0.008 | ibrutinib 0.016 | [9] 0.008 | ralimetinib 0.064 | [10] 0.028 | [11] -0.031 | [12] -0.016 | [13] -0.01 | [14] 0.008 | [15] 0.075 | [16] 0.026
